Screening data deposited in PubChem BioAssay by National Center for Advancing Translational Sciences (NCATS).
Shown are actives, neighbours in structure and some others; about 8.3% of the full set was active somewhere.
HCMV inh – inhibitors of human cytomegalovirus; AID 1259415; 410,000 tested, 4.5% active; HFF cells, HCMV-luciferase reporter, 72 h; hits give low values; activity change, negative = inhibition, % at 57.5 µM; in the data active = activity change below about -60%; inconclusive = no clear call, values can overlap the other calls; inactive = above about -39%
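Steps: HFFs plated, 16 h 37C; compounds added; HCMV-luciferase added to MOI 1 PFU/cell; 72 h 37C; OneGlo reagent, 5 min room temperature; luminescence read, normalized to controls.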
HCV inh – inhibitors of hepatitis C virus infection; 340,000 tested, 3.4% active; Potency, µM (titrated, usually from 41.8 µM), actives largely listed as inhibitors; AID 651820; Huh7.5.1 HCVcc-Cre infection, luciferase reporter, 44 h
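HCVcc-Cre virus at an moi near 0.5 was added right after compound to cells cultured 4 h from seeding (1,000 cells/well). Luciferase activity was determined 44 h later, 15 min after substrate addition at RT.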
LASV entry inh – blocks Lassa virus binding to or entry into cells; Lassa virus pseudotype entry inhibition, cell reporter; Potency, µM (top dose mostly 37.9 µM), most hits filed as inhibitors; 300,000 tested, 1.2% active; AID 540256; calls by dose curve; tested in HEK293 cells; also: nearly all actives have a fitted effect of over 50% in size
MARV entry inh – blocks Marburg virus binding to or entry into cells | Potency, µM (titrated, usually from 37.8 µM), usual class: inhibitors | 300,000 tested, 1.8% active | AID 540276 | Marburg virus pseudotyped entry inhibition, cell reporter; calls by dose curve; tested in HEK293 cells
FMDV antiviral – foot and mouth disease virus antiviral activity | FMDV antiviral cell-based qHTS | AID 1159524 | Potency, µM (highest dose often 57.9 µM), usual class: inhibitors | 410,000 tested, 1.2% active; calls by dose curve; tested in HEK293T cells; also: read-out not given here; nearly all actives have a fitted effect of over 45% in size
FBPA Giardia inh – Giardia lamblia aldolase inhibition | A8B2U2 | purified Giardia FBPA | Potency, µM (highest dose often 59.6 µM), hits mostly inhibitors | 290,000 tested, 0.71% active | AID 2451; also: nearly all actives have a fitted effect of over 55% in size
Target sequence (A8B2U2 whole entry, looked up): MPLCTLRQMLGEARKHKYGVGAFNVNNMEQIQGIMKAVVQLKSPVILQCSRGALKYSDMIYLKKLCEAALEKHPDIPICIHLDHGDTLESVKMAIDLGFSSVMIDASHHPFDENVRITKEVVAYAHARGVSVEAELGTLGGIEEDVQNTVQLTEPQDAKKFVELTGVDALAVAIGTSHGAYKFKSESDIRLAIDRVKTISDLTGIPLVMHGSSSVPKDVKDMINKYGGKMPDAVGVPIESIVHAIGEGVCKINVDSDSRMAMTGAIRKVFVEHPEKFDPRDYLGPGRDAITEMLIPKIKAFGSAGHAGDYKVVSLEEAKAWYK
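Giardia FBPA (40 nM reagent) was preincubated 10 min at RT with compound (up to 57.5 uM final), then substrate plus GAPDH/TPI/NAD/arsenate coupling system with diaphorase/resazurin was added; resorufin fluorescence (525/598 nm) was read after 20 min.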
Numbers stand for hits; – = inactive; ? = inconclusive; · = no result shown; ! = repeats disagree; [ ] = another dose, or the depositor's remark. Unless noted, calls follow the shape of the dose curve; as a rule, active = well fitted curve in the direction sought with a large enough effect; inconclusive = small, poorly fitted or top-dose-only effect, or another doubt; inactive = no such curve, though single readings can be large; an effect the other way counts as inactive or inconclusive.

SMILES	HCMV inh	HCV inh	LASV entry inh	MARV entry inh	FMDV antiviral	FBPA Giardia inh
CC(C)OC(=O)[C@H](C)NC(=O)N1CCc2nc(COc3ccccc3)c3c(c2C1)CO[C@@H](C)C3	·	·	·	–	·	·
COc1ccc(C(=O)NCCN2Cc3cc(C)ccc3OC(C)C2)c(OC)n1 (centres undefined)	·	·	·	·	–	·
O=C(N/N=C/c1ccccc1O)C1CC(=O)N(c2ccc(Cl)cc2)C1 (centres undefined)	-79	?	·	·	–	–
COc1cc(NC(=O)CN2CCCN(Cc3cccc(F)c3)S2(=O)=O)cc(OC)c1	–	·	–	·	–	·
CC1=CC[C@@H](COc2ccccc2)O[C@@]2(C1)C(=O)N(Cc1ccc(Br)cc1)c1cccc(Br)c12	·	·	·	–	·	·
CCOc1ccc(NC(=O)c2cc3c(C)nn(-c4ccccc4)c3s2)cc1	-65.6	·	–	–	?	·
Cc1ccc2c(CNCc3cccs3)c(C(=O)O)n(Cc3ccc(F)cc3)c2c1	-102	·	?	·	–	·
COc1ccc(OC)c(-n2c(O)c(C=NCc3ccc4c(c3)OCO4)c(=O)[nH]c2=O)c1	–	–	–	–	–	–
Cc1nc2ccn(Cc3ccccc3)c(=O)c2cc1C(=O)Nc1ccc(F)cc1Cl	–	·	–	·	–	·
CCc1ccc(C(=O)Nc2nc3ccccc3[nH]2)cc1	-101	?	?	?	5.6µM	–
COc1ccc(N(C(=O)c2snc(C(N)=O)c2N)C(C(=O)NC2CCCCC2)c2ccc(C)o2)c(OC)c1 (centres undefined)	?	?	·	–	?	–
CCCCNc1c(-c2ccc(OC)c(SC3CCCCC3)c2)nc2cc(C)ccn12	–	4µM	·	·	25µM	·
CCCCNC(=O)c1cc2nc3c(c(C(F)(F)F)n2n1)CCc1ccccc1-3	–	–	–	–	–	·
OCC[C@H]1C[C@@H](O)[C@H](O)[C@]2(CCc3ccccc3CO2)O1	–	–	·	·	–	·
COC(=O)c1sc(NC(=O)c2cc(-c3ccccc3)nc3ccccc23)c(C#N)c1C	-97	11µM	?	?	3.2µM	1.4µM
COc1ccc(-c2nn3ncccc3c2-c2ccnc(Nc3ccc4c(c3)OCCO4)n2)cc1	·	·	16µM	·	·	·
CCOc1ccc(C2c3[nH]c4ccccc4c3CCN2C(=O)CSc2ccccc2)cc1 (centres undefined)	–	·	6.31µM	·	–	·
Cc1cc(O)c(C(C)C)cc1C1(c2cc(C(C)C)c(O)cc2C)OC(=O)c2ccccc21	-102.6	5.62µM	?	?	?	–
Cc1ccc(S(=O)(=O)c2nc(S(C)(=O)=O)sc2N2CCCC2)cc1	–	–	·	·	–	·
C[n+]1c2n(c3ccccc31)N=C(c1cc(C(C)(C)C)c(O)c(C(C)(C)C)c1)CS2	-101	?	?	11µM	14µM	–
COc1ccc(C2C(C(=O)Nc3ccccn3)=C(C)Nc3ncnn32)c(OC)c1 (centres undefined)	-64.1	–	·	–	–	–
Cc1ccc(S(=O)(=O)N2CCN(C(=O)N(c3ccccc3)c3ccccc3)CC2)cc1	?	?	?	18µM	–	–
COc1ccc(-c2nc3c(c4c2C[C@H](c2ccccc2)OC4)CN(S(=O)(=O)c2ccc(C#N)cc2)CC3)c(C)c1	·	·	·	·	·	–[12.9 µM]
CCCCOc1ccc(CNn2c(C)nc3ccccc3c2=O)cc1	?	10µM	–	?	?	–
COC(=O)c1ccc(C(=O)NCC2Cc3cccc(-c4ccc(C(=O)OC)cn4)c3O2)cc1 (centres undefined)	·	·	·	·	–	·
SMILES	HCMV inh	HCV inh	LASV entry inh	MARV entry inh	FMDV antiviral	FBPA Giardia inh
O=C(Cc1ccc(F)cc1)Nc1ccc2[nH]ncc2c1	–	–	–	–	–	–
Cn1c(=O)oc2cc(S(=O)(=O)NC(Cc3ccccc3)C(=O)NCc3ccccc3Cl)ccc21 (centres undefined)	–	·	–	–	–	·
COc1cccc(CNC(=O)c2cccc(-n3c(C)nc4cccnc43)c2)c1OC	–	·	–	·	–	·
COc1ccccc1Oc1ccc(NC(=O)c2ccc(Cl)cc2)cc1	–	2.82µM	–	–	?	–
O=C(Nc1ccc(O)cc1)c1ccccc1OCc1ccccc1	-77.2	14.1µM	·	·	–	–
CC(C)(C)c1cc(/C=C(\C#N)C(N)=S)cc(C(C)(C)C)c1O	·	·	2.3µM	9.2µM	?	–
COc1ccc(/C=C/C(=O)C2C(=O)C=C(C)OC2=O)cc1O (centres undefined)	-76.7	–	–	–	–	?
COc1ccc(CNC(=O)c2sc(=O)n(Cc3ccc(S(=O)(=O)N(C)C)cc3)c2C)cc1	–	·	·	·	?	·
Cc1cccn2cc(COc3cccc([N+](=O)[O-])c3)nc12	–	–	–	–	–	–
O=C(CSc1nc2ccccc2[nH]1)c1c[nH]c2ccccc12	–	–	–	–	–	–
Cn1cc(C(=O)CCl)c2ccccc21	-98.2	7.94µM	?	16.4µM	22.4µM	–
O=C(c1ccc2c(c1)N(Cc1ccc(F)cc1)C(=O)c1ccccc1S2(=O)=O)N1CCC(Cc2ccccc2)CC1	-63.5	·	?	?	?	·
CCS(=O)(=O)c1ccc(C=NNc2nc3ccccc3o2)cc1	–	–	?	?	–	·
O=C(NCCc1nc2ccccc2n1Cc1c(F)cccc1Cl)c1ccco1	–	·	–	?	?	·
Cc1ccc(NC(=O)Nc2nnc(N3CCCC3)s2)cc1C	–	·	–	–	–	·
Cn1cc(C(N)=O)c2ccccc21	–	–	·	·	–	–
CCNCCC(CCC(C)C)c1ccc2c(c1)OCO2 (centres undefined)	–	?	–	8.91µM	–	?
CCN(CC)C(=O)C1CCCc2c1[nH]c1ccc(Cl)cc21 (centres undefined)	–	?	·	·	–	–
CCOC(=O)NCCOc1ccc(Oc2ccccc2)cc1	·	·	·	·	·	–
CC(C)CNC(=O)c1cc2nc3c(c(C(F)(F)F)n2n1)CCc1ccccc1-3	-67	–	–	–	–	–
Cc1nc2ccccn2c1C(=O)/C=C/c1cccc([N+](=O)[O-])c1	-101.0	–	·	·	6.31µM	–
